Assay results taken from PubChem BioAssay (NCATS).
Inconclusive results are not listed. A call without a number means that no potency is given here. Calls of active or inactive are those of the source. Calls follow the shape of the dose curve; as a rule, active = well fitted activation curve with a large enough effect; inconclusive = small, poorly fitted or top-dose-only effect; inactive = no such curve, though single readings can be large or run the other way.

Target: Rap guanine nucleotide exchange factor 3 (Homo sapiens) (UniProt O95398)
Assay: Confirmatory qHTS for agonist of cAMP-regulated guanine nucleotide exchange factor 3 (EPAC1) (AID 1645881); also: nearly all actives have a fitted effect of over 75% in size;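 as to activation: EPAC1 catalysed release of BODIPY-GDP from Rap1B seen as fluorescence loss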
Conditions: EPAC1 Rap1B BODIPY-GDP exchange fluorescence; series mostly up to 154 µM
Potency is read from the fitted curve at half-maximal effect.

Rap guanine nucleotide exchange factor 3 (Homo sapiens), sequence (O95398 whole entry, looked up): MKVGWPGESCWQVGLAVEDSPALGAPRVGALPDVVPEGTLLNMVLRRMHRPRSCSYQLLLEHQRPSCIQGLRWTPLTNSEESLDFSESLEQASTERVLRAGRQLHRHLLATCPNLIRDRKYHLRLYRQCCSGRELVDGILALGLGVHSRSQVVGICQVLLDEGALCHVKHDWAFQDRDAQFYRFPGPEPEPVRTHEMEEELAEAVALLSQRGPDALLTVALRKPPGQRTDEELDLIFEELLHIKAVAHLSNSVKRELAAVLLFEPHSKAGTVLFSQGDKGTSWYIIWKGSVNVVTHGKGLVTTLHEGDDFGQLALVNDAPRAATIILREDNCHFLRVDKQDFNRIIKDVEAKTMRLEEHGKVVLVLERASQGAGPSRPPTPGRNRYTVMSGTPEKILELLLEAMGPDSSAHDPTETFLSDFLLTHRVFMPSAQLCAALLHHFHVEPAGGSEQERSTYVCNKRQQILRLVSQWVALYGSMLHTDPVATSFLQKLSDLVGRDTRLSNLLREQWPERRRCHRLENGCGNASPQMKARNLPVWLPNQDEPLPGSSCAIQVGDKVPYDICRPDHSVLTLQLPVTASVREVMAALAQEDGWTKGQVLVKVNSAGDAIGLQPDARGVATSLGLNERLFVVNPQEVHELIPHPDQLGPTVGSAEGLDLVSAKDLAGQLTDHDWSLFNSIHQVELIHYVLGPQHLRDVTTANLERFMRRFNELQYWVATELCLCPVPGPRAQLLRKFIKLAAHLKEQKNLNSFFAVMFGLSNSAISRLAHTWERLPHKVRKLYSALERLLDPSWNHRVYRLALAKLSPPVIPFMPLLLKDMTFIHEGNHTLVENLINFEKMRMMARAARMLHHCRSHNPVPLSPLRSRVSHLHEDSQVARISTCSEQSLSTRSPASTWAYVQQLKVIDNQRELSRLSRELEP

Compound	Potency
CCN1/C(=C/c2ccc3cc(C)ccc3[n+]2CC)Sc2ccccc21	inactive
COc1ccc(N2CCN(C(=O)CSc3ncn[nH]3)CC2)cc1	inactive
CN(C)C(=S)Oc1ccccc1-c1ccccc1OC(=S)N(C)C	inactive
Clc1ccc(-c2cc3ccccc3nc2N2CCOCC2)cc1	inactive
Cc1ccsc1C(=O)OCC(=O)NCCNC(=O)COC(=O)c1sccc1C	inactive
O=C(/C=C/c1ccc([N+](=O)[O-])cc1)Nc1cccc(C(=O)Nc2ccccc2C(=O)O)c1	inactive
CCCCn1c(N)c(N(CC(C)C)C(=O)C2CCN(C(=O)c3ccc(Cl)cc3)CC2)c(=O)[nH]c1=O	inactive
CCC(=O)Nc1ccc(C(=O)NNC(=O)c2ccc([N+](=O)[O-])cc2)cc1	inactive
O=C(c1ccc(Br)cc1)N(Cc1cccs1)c1ccc(F)cc1	inactive
COc1ccccc1OCC(=O)Nc1cccc(S(=O)(=O)NC2=NCCCCC2)c1	inactive
CCN1C(=O)/C(=C/C=C2/SCCN2C)SC1=S	79.4 µM (active)
Cc1nc(N)sc1C(=O)N1N=N1	inactive
CCCCN1C(=O)/C(=C/C=C2\Oc3ccccc3N2CC)SC1=S	112 µM (active)
C=CCOc1ccc(C(c2c(C(=O)O)[nH]c3ccccc23)c2c(C(=O)O)[nH]c3ccccc23)cc1	inactive
CCN1C/C(=C/c2ccc(N3CCOCC3)cc2)C(=O)/C(=C/c2ccc(N3CCOCC3)cc2)C1	100 µM (active)
CCN(CC)c1nc(SCC(=O)O)nc(N(CC)CC)n1	inactive
CCOc1ccc(-n2c(SCC(=O)Nc3ccccc3OC)nc3c(oc4ccccc43)c2=O)cc1	inactive
CN(C)CCCN(C(=O)COc1ccc(Cl)cc1)c1nc2cc3c(cc2s1)OCCO3	inactive
O=C1c2cccc3cccc(c23)N1Cc1ccc(F)cc1	inactive
N#Cc1c(-c2ccccc2)nc(SCc2cccc(Cl)c2)[nH]c1=O	inactive

Compound	Potency
CC(Sc1ccccc1)C(=O)NNC(=O)c1csc(N2CCOCC2)n1 (stereo not drawn)	inactive
Cc1nn(CCc2nn[nH]n2)c2nc(-c3ccc(C4CCCCC4)cc3)cc(C(F)(F)F)c12	inactive
CCOC(=O)c1ccc(N2C(=O)c3[nH]nc(-c4ccc(OCC)cc4)c3C2c2cccs2)cc1 (stereo not drawn)	inactive
COc1ccc(CNC(=O)c2cc(=O)c3cc(C)ccc3o2)cc1	inactive
O=C(COc1ccccc1Cl)Nc1cccc(S(=O)(=O)NC2=NCCCCC2)c1	inactive
Cc1ccc2nc(-c3ccc(NC(=O)c4ccco4)cc3)[nH]c2c1	inactive
Cc1ccc(-c2nc3ccc(Br)cn3c2Cc2ccccc2C(F)(F)F)cc1	inactive
COc1cc(/C=C2\SC(=O)N(CC(=O)Nc3cccc(C)c3)C2=O)cc([N+](=O)[O-])c1O	inactive
COc1ccc(NC(=O)Cn2cnc3sc(C)c(S(=O)(=O)N4CCOCC4)c3c2=O)c(OC)c1	inactive
COc1ccc(NC(=O)CS(=O)(=O)Cc2ccccc2)c([N+](=O)[O-])c1	inactive
COC(=O)C1(Cc2ccccc2)NC(c2ccc(F)cc2)C2C(=O)N(C)C(=O)C21 (stereo not drawn)	inactive
NC(=O)c1sc(=S)n2c1[nH]c(=O)c1sccc12	inactive
CCOC(=O)c1cc2n(c1N)-c1ccccc1C2=O	100 µM (active)
CC(=O)NC(CCS(C)(=O)=O)C(=O)Nc1cc(C)on1 (stereo not drawn)	inactive
NS(=O)(=O)c1ccc(-c2cccc(/C=C3\SC(=O)NC3=O)c2)cc1	inactive
O=c1cc(-c2ccccc2)nc2c(-c3ccccc3)c(C(F)(F)F)[nH]n12	inactive
CCCOc1c(OC)cccc1C1CC(=O)Nc2cc(OC)c(OC)c(OC)c21 (stereo not drawn)	inactive
CCCc1cc2c(cc1N(C)S(=O)(=O)c1ccccc1)OCO2	inactive
Cc1ccc2[nH]cc(C(c3ccccc3)c3cccs3)c2c1 (stereo not drawn)	inactive

Target: Rap guanine nucleotide exchange factor 4 (Homo sapiens) (UniProt Q8WZA2)
Assay: Confirmatory qHTS for agonist of cAMP-regulated guanine nucleotide exchange factor 4 (EPAC2) (AID 1645884);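 also: nucleotide exchange releases bodipy-GDP from Rap1 and this lowers its fluorescence; nearly all actives have a fitted effect of over 65% in size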
Conditions: EPAC2 GEF activity, Rap1B-BODIPY-GDP fluorescence; series mostly up to 154 µM

Rap guanine nucleotide exchange factor 4 (Homo sapiens), sequence (Q8WZA2 whole entry, looked up): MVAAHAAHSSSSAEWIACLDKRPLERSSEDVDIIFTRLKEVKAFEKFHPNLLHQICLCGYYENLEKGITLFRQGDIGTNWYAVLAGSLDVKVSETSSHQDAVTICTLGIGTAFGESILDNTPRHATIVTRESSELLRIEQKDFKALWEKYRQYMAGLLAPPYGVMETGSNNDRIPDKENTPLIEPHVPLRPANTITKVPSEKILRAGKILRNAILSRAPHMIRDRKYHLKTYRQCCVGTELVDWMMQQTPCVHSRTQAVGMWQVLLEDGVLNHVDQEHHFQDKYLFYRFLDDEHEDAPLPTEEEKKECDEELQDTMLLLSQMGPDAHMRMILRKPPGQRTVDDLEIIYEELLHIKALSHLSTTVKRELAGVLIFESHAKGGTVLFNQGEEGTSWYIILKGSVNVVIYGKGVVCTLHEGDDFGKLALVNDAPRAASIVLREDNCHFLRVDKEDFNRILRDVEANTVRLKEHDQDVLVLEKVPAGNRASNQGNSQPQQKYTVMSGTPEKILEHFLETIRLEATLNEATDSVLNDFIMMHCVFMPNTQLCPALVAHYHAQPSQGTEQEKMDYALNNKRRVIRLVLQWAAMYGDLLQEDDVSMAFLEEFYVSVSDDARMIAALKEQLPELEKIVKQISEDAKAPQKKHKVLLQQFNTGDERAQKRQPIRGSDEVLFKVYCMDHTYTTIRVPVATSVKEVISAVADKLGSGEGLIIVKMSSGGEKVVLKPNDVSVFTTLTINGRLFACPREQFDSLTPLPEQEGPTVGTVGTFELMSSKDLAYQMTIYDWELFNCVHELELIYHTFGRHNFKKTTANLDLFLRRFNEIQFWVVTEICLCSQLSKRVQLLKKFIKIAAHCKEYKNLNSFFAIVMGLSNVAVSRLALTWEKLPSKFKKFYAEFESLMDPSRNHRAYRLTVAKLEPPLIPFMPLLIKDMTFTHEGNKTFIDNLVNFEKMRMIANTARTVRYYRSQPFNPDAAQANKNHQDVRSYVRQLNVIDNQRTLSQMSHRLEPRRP

Compound	Potency	activation
CCN1/C(=C/c2ccc3cc(C)ccc3[n+]2CC)Sc2ccccc21	inactive	
COc1ccc(N2CCN(C(=O)CSc3ncn[nH]3)CC2)cc1	inactive	
CN(C)C(=S)Oc1ccccc1-c1ccccc1OC(=S)N(C)C	inactive	
Clc1ccc(-c2cc3ccccc3nc2N2CCOCC2)cc1	inactive	
Cc1ccsc1C(=O)OCC(=O)NCCNC(=O)COC(=O)c1sccc1C	inactive	
O=C(/C=C/c1ccc([N+](=O)[O-])cc1)Nc1cccc(C(=O)Nc2ccccc2C(=O)O)c1		-2.89% [at 17.1 µM, percent relative to cAMP agonist control] (inactive)
CCCCn1c(N)c(N(CC(C)C)C(=O)C2CCN(C(=O)c3ccc(Cl)cc3)CC2)c(=O)[nH]c1=O	inactive	
CCC(=O)Nc1ccc(C(=O)NNC(=O)c2ccc([N+](=O)[O-])cc2)cc1	inactive	
O=C(c1ccc(Br)cc1)N(Cc1cccs1)c1ccc(F)cc1	inactive	
COc1ccccc1OCC(=O)Nc1cccc(S(=O)(=O)NC2=NCCCCC2)c1	inactive	
CCN1C(=O)/C(=C/C=C2/SCCN2C)SC1=S		20% [at 17.1 µM, percent relative to cAMP agonist control] (inactive)
Cc1nc(N)sc1C(=O)N1N=N1	inactive	
CCCCN1C(=O)/C(=C/C=C2\Oc3ccccc3N2CC)SC1=S	100 µM (active)	
C=CCOc1ccc(C(c2c(C(=O)O)[nH]c3ccccc23)c2c(C(=O)O)[nH]c3ccccc23)cc1	inactive	
CCN1C/C(=C/c2ccc(N3CCOCC3)cc2)C(=O)/C(=C/c2ccc(N3CCOCC3)cc2)C1	100 µM (active)	
CCN(CC)c1nc(SCC(=O)O)nc(N(CC)CC)n1	inactive	
CCOc1ccc(-n2c(SCC(=O)Nc3ccccc3OC)nc3c(oc4ccccc43)c2=O)cc1	inactive	
CN(C)CCCN(C(=O)COc1ccc(Cl)cc1)c1nc2cc3c(cc2s1)OCCO3	inactive	
O=C1c2cccc3cccc(c23)N1Cc1ccc(F)cc1		1.12% [at 17.1 µM, percent relative to cAMP agonist control] (inactive)
N#Cc1c(-c2ccccc2)nc(SCc2cccc(Cl)c2)[nH]c1=O	inactive	

Compound	Potency	activation
CC(Sc1ccccc1)C(=O)NNC(=O)c1csc(N2CCOCC2)n1 (stereo not drawn)		4.98% [at 17.1 µM, percent relative to cAMP agonist control] (inactive)
Cc1nn(CCc2nn[nH]n2)c2nc(-c3ccc(C4CCCCC4)cc3)cc(C(F)(F)F)c12	inactive	
CCOC(=O)c1ccc(N2C(=O)c3[nH]nc(-c4ccc(OCC)cc4)c3C2c2cccs2)cc1 (stereo not drawn)	inactive	
COc1ccc(CNC(=O)c2cc(=O)c3cc(C)ccc3o2)cc1	inactive	
O=C(COc1ccccc1Cl)Nc1cccc(S(=O)(=O)NC2=NCCCCC2)c1	inactive	
Cc1ccc2nc(-c3ccc(NC(=O)c4ccco4)cc3)[nH]c2c1		7.16% [at 17.1 µM, percent relative to cAMP agonist control] (inactive)
Cc1ccc(-c2nc3ccc(Br)cn3c2Cc2ccccc2C(F)(F)F)cc1	inactive	
COc1cc(/C=C2\SC(=O)N(CC(=O)Nc3cccc(C)c3)C2=O)cc([N+](=O)[O-])c1O	inactive	
COc1ccc(NC(=O)Cn2cnc3sc(C)c(S(=O)(=O)N4CCOCC4)c3c2=O)c(OC)c1		-0.644% [at 17.1 µM, percent relative to cAMP agonist control] (inactive)
COc1ccc(NC(=O)CS(=O)(=O)Cc2ccccc2)c([N+](=O)[O-])c1		7.06% [at 17.1 µM, percent relative to cAMP agonist control] (inactive)
COC(=O)C1(Cc2ccccc2)NC(c2ccc(F)cc2)C2C(=O)N(C)C(=O)C21 (stereo not drawn)		1.04% [at 17.1 µM, percent relative to cAMP agonist control] (inactive)
NC(=O)c1sc(=S)n2c1[nH]c(=O)c1sccc12	inactive	
CCOC(=O)c1cc2n(c1N)-c1ccccc1C2=O	100 µM (active)	
CC(=O)NC(CCS(C)(=O)=O)C(=O)Nc1cc(C)on1 (stereo not drawn)	inactive	
NS(=O)(=O)c1ccc(-c2cccc(/C=C3\SC(=O)NC3=O)c2)cc1	inactive	
O=c1cc(-c2ccccc2)nc2c(-c3ccccc3)c(C(F)(F)F)[nH]n12	inactive	
CCCOc1c(OC)cccc1C1CC(=O)Nc2cc(OC)c(OC)c(OC)c21 (stereo not drawn)	inactive	
CCCc1cc2c(cc1N(C)S(=O)(=O)c1ccccc1)OCO2	inactive	
Cc1ccc2[nH]cc(C(c3ccccc3)c3cccs3)c2c1 (stereo not drawn)	inactive	
